Sampled rows, rich in hits. Any-hit rate of the full collection: about 3.1%.
EP2 antag = blocks the human prostaglandin E2 receptor EP2; P43116; C6 glioma cells expressing human EP2, cAMP TR-FRET; cells stimulated with saturating PGE2; inhibition, % at 25 µM; 260,000 tested, 0.52% active; AID 1422;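 active = percent inhibition above 40 after rounding to a whole number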;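 note: rat C6 glioma host cells with rolipram phosphodiesterase inhibitor present; the protocol text gives 20 µM as final concentration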
Target sequence (P43116 whole entry, looked up): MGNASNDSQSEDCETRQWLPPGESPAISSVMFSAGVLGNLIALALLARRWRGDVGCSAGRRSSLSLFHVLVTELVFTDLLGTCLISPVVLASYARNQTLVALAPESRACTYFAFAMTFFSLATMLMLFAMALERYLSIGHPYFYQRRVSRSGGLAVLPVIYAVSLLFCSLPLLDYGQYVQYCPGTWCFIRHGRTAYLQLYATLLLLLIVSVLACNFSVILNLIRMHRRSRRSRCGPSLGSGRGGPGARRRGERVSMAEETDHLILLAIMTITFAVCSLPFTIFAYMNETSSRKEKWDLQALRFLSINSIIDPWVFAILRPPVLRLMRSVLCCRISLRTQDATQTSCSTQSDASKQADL
EP2 mod = EP2 receptor (human) modulation. P43116. EP2-expressing cells, cAMP HTRF FRET, PGE2 co-stimulation. induction, % at 25 µM. 260,000 tested, 0.83% active. AID 940;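 active = compounds whose cAMP rise, as percent of the full-agonist control response, exceeds 60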;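 note: rat C6 glioma line stably carrying human EP2 under a CMV promoter; the protocol text gives 20 µM as final concentration; 100% = response of wells given 1 µM PGE2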
S1P3 antagonist = blocks the human S1P3 receptor; Q99500; CHO S1P3 NFAT-BLA reporter, FRET fluorescence, antagonist mode; inhibition, % at 4.98 µM; 170,000 tested, 0.27% active;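 active = inhibition above the plate cutoff, the mean inhibition of test wells on that plate plus 3 SD, cut at about 28% in these data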;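 note: cells challenged with S1P at its EC80 of 0.8 µM; blue over green emission ratio from cleaved BLA substrate after 4 h stimulation; 0% = S1P-stimulated wells and 100% = unstimulated DMSO-only wells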
Target sequence (Q99500 whole entry, looked up): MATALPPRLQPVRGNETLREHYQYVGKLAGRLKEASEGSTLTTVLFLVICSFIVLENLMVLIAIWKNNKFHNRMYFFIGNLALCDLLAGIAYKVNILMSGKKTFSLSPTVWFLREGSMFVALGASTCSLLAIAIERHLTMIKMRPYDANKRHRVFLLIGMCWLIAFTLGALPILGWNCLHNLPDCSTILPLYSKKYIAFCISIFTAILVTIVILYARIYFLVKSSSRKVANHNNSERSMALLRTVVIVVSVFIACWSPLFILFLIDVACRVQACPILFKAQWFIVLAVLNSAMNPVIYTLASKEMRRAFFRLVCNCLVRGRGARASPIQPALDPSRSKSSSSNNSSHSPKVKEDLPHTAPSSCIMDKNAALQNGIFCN
Cl transport mod = modulates chloride dependent transport by human KCC2; KCC2 cells, thallium flux FluoZin-2 fluorescence; 190,000 tested, 2.2% active; Q9H2X9; B-score of Tl+ flux slope (higher = more flux/activation; lower = inhibition) at 10 µM;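 active = thallium flux slope and its plate-corrected score both differing from the plate sample mean at a set confidence after two filtering rounds, in either direction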;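 note: slope of fluorescence scaled to starting intensity during 10 to 20 s after thallium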
KCC2 sec1 = confirmation of human KCC2 transport modulators | shares compounds with Cl transport mod | HEK293-KCC2, thallium flux, FluoZin2 fluorescence; active compounds read high | normalised thallium flux (F/F0 slope) at 10 µM | 3,700 tested, 15% active | AID 1713;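 active = thallium flux slope above the same plate's solvent-only control mean plus 3 SD; inconclusive = the two replicate wells disagree; inactive = no significant difference from solvent-only control wells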
KCC2 bumet counter = thallium flux persisting under bumetanide in KCC2 cells, counter-screen secondary assay; shares compounds with Cl transport mod; HEK293-KCC2 + bumetanide/ouabain, thallium flux FluoZin2; active compounds read high; normalized thallium flux at 10 µM; 3,700 tested, 49% active; AID 1714;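 active = thallium entry rate above the same plate's blocked-transporter control wells by more than 3 SD; inconclusive = the two repeat wells disagree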;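 note: raw slope of fluorescence over initial fluorescence between 10 and 20 s after thallium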
KCC2 sec2 = confirmation of human KCC2 transport modulators. 3,700 tested, 23% active. shares compounds with Cl transport mod. normalized thallium flux at 10 µM. HEK293-KCC2, thallium flux FluoZin2 fluorescence; actives lie on both sides; F/F0 rise rate, 10–20 s post-thallium;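 active = thallium flux slope more than 3 SD above or below the plate's solvent-only control mean, mostly below; inconclusive = the two repeat wells disagreed; inactive = no significant shift from solvent-only controls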;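 note: raw slope with 0.1% DMSO as baseline and bumetanide as block control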
HEK counter1 = parental HEK flux effect, counter-screen | thallium flux rate (normalised fluorescence) at 10 µM | HEK293 parental cells, thallium flux FluoZin2, ouabain; baseline-ratio fluorescence slope, 10–20 s after thallium | shares compounds with Cl transport mod | AID 1716 | 3,700 tested, 46% active;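 active = thallium flux rate significantly above the same plate's solvent-only control wells, beyond their mean plus 3 SD; inconclusive = the two replicate wells gave conflicting results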
KCC2 ouabain = confirmation of human KCC2 modulators with ouabain | 3,700 tested, 48% active | raw Tl+ flux slope (below DMSO = inhibition, above = activation) at 10 µM | shares compounds with Cl transport mod | HEK293-KCC2, thallium flux FluoZin2 fluorescence; bidirectional: low = inhibitor, high = activator;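 active = thallium flux slope beyond 3 SD from same-plate DMSO control mean in most replicates, usually higher, sometimes lower; inconclusive = repeat tests gave conflicting results; inactive = no significant difference from controls in most replicates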;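 note: slope of initial-normalized fluorescence between seconds 10 and 20 after thallium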
HEK counter2 = counter-screen for KCC2 modulators: effect in parental HEK293 cells. AID 1718. thallium flux FluoZin-2 fluorescence slope. 3,700 tested, 33% active. shares compounds with Cl transport mod. thallium flux slope at 10 µM;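 active = thallium flux slope above the same plate's solvent-control mean plus 3 SD in both duplicate wells; inconclusive = duplicate wells that disagreed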;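 note: run without ouabain in cells lacking the KCC2 cotransporter; slope of fluorescence scaled to its starting value between 10 and 20 s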
* marks the source's active call; other numbers are inactive results; u = inconclusive; x = no result given.

SMILES	EP2 antag	EP2 mod	S1P3 antagonist	Cl transport mod	KCC2 sec1	KCC2 bumet counter	KCC2 sec2	HEK counter1	KCC2 ouabain	HEK counter2
COc1ccc(NCc2nnc(SCC(=O)N3CCCc4ccccc43)o2)cc1	16.6	-32.1	-24.8	x	x	x	x	x	x	x
O=C(CSc1nc2cc(Cl)ccc2s1)c1ccco1	10.0	-30.7	x	12.6*	0.0247*	0.0364*	0.0427*	0.0298*	0.0356*	0.0325*
O=CN1CCN(C(=O)CN2C(=O)c3ccccc3C2=O)CC1	x	26.9	x	6.32*	0.00592	u	0.0272	0.00809	0.0179	0.0102
O=C(Cc1ccccc1)NNC(=S)NC(=O)c1cccs1	4.6	4.2	2.1	6.8*	0.00491	0.0137*	0.0334	0.0155*	u	0.0181*
COc1ccc(C(=O)NC2CCN(C(=S)NC3CCCCC3)CC2)cc1	4.1	-24.3	x	x	x	x	x	x	x	x
CCC(=O)N1CCc2cc(-c3csc(NC(=O)c4cc(OC)c(OC)c(OC)c4)n3)ccc21	32.0	-65.8	x	x	x	x	x	x	x	x
NC(=O)CC(NC(=O)Cc1ccc(Br)cc1)c1ccc(NCCc2ccc(F)cc2)c([N+](=O)[O-])c1 (configuration not stated)	-2.9	-32.5	x	-2.96*	0.0169	0.00387	u	u	0.0143	0.00963
S=C(NCCc1ccccc1)NN=C1CCCCCC1	4.4	-49.7	6.6	9.4*	0.00759	0.016*	0.0354	u	u	0.012
Cc1ccc(/C=C(\CCC(=O)O)c2nc3ccccc3s2)cc1[N+](=O)[O-]	3.2	2.5	-1.9	-6.9*	0.00567	0.00477	0.0216*	0.00583*	0.01*	u
Cc1sc2ncnc(SCC(=O)NC(=O)c3cccn3C)c2c1C	8.8	-18.2	-8.9	59*	0.0389*	0.125*	0.0453*	0.0715*	0.0721*	0.0294*
Nc1nnc(CCS(=O)(=O)c2ccc(Cl)c(Cl)c2)s1	10.6	-0.2	x	x	x	x	x	x	x	x
CCOC(=O)C1=NN(C(=O)c2ccc(OC)cc2)C(O)(c2ccc(Cl)cc2)C1 (configuration not stated)	19.4	-25.0	4.1	65.5*	u	0.0932*	0.077*	0.0952*	0.0869*	0.0642*
O=C(Nc1ccccc1F)N1CCc2nc(N3CCCC3)[nH]c(=O)c2C1	4.5	-18.1	x	x	x	x	x	x	x	x
CCC(=O)NC(=S)Nc1cc(C(=O)O)ccc1OC	3.8	12.6	-18.3	-0.145	x	x	x	x	x	x
CCOC(=O)c1c(CSC(=N)N)n(C)c2cc(Br)c(OC(C)=O)cc12	11.5	11.1	-8.1	-0.209	x	x	x	x	x	x
O=C(Cn1cnc2c(nnn2Cc2ccc(F)cc2)c1=O)N1CCCCC1	x	-2.7	-17.1	x	0.00764	0.0057	0.0295	0.00854	0.0137*	0.012
Cc1c(-c2nc(C(N)=O)c3[nH]c(=O)n(-c4ccccc4)c3n2)cnn1C	x	-7.7	x	x	x	x	x	x	x	x
Cc1ccc(Cn2nnc3c(=O)n(CC(=O)N4CCN(c5ccccc5)CC4)cnc32)cc1	1.4	7.6	-12.0	-3.23*	0.00753	0.00592	0.0309	0.00638	u	0.00954
Cc1ccc2nc(NC(=O)C3CCN(S(=O)(=O)c4cccs4)CC3)sc2c1	5.2	-20.2	4.2	-1.98	x	x	x	x	x	x
CCOc1cc(C)nc(N2C3CCC2CC(O)(c2ccc(OC)cc2)C3)n1 (configuration not stated)	x	31.9	x	x	x	x	x	x	x	x
Cn1c(=O)[nH]c(=O)c2c1nc(NCCOCCO)n2Cc1ccccc1Cl	9.4	-34.3	x	x	x	x	x	x	x	x
Cc1cc(C)n(-c2nc(SCCN(C)C)c3c4c(sc3n2)CCCC4)n1	12.6	-2.4	x	6.16*	0.00719	0.0199*	0.0372	0.0138*	0.0253*	0.016*
O=C(Nc1ccccc1NC(=O)c1csnn1)c1csnn1	4.2	20.2	-8.9	-1.09	x	x	x	x	x	x
COc1ccc2c(C)cc3n[nH]c(=S)n3c2c1	35.3	-11.4	-7.0	27.2*	0.0229*	0.0367*	u	0.0282*	0.0306*	0.0295*
CC1(C(=O)Nc2ccccc2Cl)Cc2ccccc2C(=O)O1 (configuration not stated)	5.3	4.9	x	x	x	x	x	x	x	x
SMILES	EP2 antag	EP2 mod	S1P3 antagonist	Cl transport mod	KCC2 sec1	KCC2 bumet counter	KCC2 sec2	HEK counter1	KCC2 ouabain	HEK counter2
Cc1ccc(-c2csc(NC(=O)CCNC(=O)c3ccccc3Cl)n2)cc1	10.8	-86.9	5.9	-3.78*	0.00613	0.00466	u	0.0076	u	0.0101
C/C(=N\NC(N)=S)c1ccc2c(c1)OCCO2	11.2	-1.0	-1.4	1.02	x	x	x	x	x	x
O=C(O)c1cccc2c1C(=O)c1ccccc1C2=O	2.4	10.8	-17.6	-0.641	x	x	x	x	x	x
CC1CC(C)(C)N2C(=O)C3(Nc4ccccc4S3)c3cccc1c32 (configuration not stated)	4.9	57.7	x	x	x	x	x	x	x	x
O=C(Nc1nc2c(s1)CN(Cc1ccccc1)CC2)C1CCC1	7.0	-23.3	-13.9	-2.33	x	x	x	x	x	x
CC(CC(O)C1OC1(C)C)[C@@H]1CCC2(C)C3=CCC4C(C)(C)C(=O)CCC4(C)C3CC[C@@]12C (some centres not stated)	10.0	9.1	x	x	x	x	x	x	x	x
COCC(=O)N(Cc1cc2cc(C)ccc2[nH]c1=O)c1ccc(C)cc1	10.8	11.0	x	x	x	x	x	x	x	x
CC1CCc2[nH]nc(C(=O)O)c2C1 (configuration not stated)	8.4	-14.7	-2.4	0.224	x	x	x	x	x	x
ON/C=N/C(=S)Nc1ncc(C(F)(F)F)cc1Cl	12.2	24.7	5.2	24.6*	0.00801	0.0519*	0.0582*	0.0481*	0.0523*	u
C(=N\Nc1nc(-c2ccccc2)cs1)/c1ccco1	6.0	-9.3	5.6	-4.34*	0.00904	0.00526	u	0.00858	0.0153*	0.012
O=S1(=O)CCN2C(=N1)Sc1c2ccc2c1CCCC2	7.4	12.3	-19.6	7.72*	0.00975	0.00526	0.0326	0.00721	0.0223	0.0101
O=C(Nc1ccc2c(c1)Cc1ccccc1-2)c1ccncc1	5.7	-12.9	17.0	-2.67	x	x	x	x	x	x
CS(=O)(=O)c1ccc2nc(NC(=O)COc3cc(Cl)ccc3Cl)sc2c1	14.2	-68.6	x	x	x	x	x	x	x	x
CN1/C(=C\C=Nc2ccc3ccccc3c2)C(C)(C)c2ccccc21	8.8	23.0	x	x	x	x	x	x	x	x
Cc1ccc(Nc2nc(-c3ccc(C)cc3)c(CC(=O)O)s2)cc1	5.8	-0.5	-3.8	-3.19*	0.0084	0.00909*	0.0294	0.00726	0.018	0.0103
Cc1nc(SCc2ccccc2)c([N+](=O)[O-])[nH]1	8.0	23.8	10.5	-5.2*	0.00895	0.00613	0.0271*	0.00385	0.0139*	0.0112
